Measured values taken from PMC7862700, “An all-to-all approach to the identification of sequence-specific readers for epigenetic DNA modifications on cytosine”.

Legend:
Assay in all cases: DAPPL (digital affinity profiling via proximity ligation, sequencing); 10 mM Tris-HCl pH 7.5, 50 mM NaCl, 1 mM DTT, 4% glycerol, room temperature, 30 min; GST-TFs on glutathione beads, 16-mer random dsDNA library, 0.1% formaldehyde crosslink after washing; high values mean tight binding
Settings in all cases: protein: recombinant; tags: N-terminal GST; dsDNA, one strand shown
GABPA = biological target: T1, GABPA (Homo sapiens, UniProt Q06546 1-454)
T1 sequence: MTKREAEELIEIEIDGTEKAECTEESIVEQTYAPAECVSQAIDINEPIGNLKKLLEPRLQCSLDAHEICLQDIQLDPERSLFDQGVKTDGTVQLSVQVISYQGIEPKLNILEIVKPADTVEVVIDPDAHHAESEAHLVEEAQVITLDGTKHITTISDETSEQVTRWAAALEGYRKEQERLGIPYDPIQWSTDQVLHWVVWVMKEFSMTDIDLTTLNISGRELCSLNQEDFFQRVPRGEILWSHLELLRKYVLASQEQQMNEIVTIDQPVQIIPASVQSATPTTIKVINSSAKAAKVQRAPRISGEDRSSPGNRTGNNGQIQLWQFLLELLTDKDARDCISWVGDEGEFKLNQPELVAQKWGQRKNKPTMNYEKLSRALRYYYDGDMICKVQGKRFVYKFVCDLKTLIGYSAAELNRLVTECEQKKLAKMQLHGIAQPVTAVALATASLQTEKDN
Summary of the method: (§1)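 GST fusions of human transcription factors were expressed in yeast and captured with glutathione beads. Once given DNA barcodes and pooled alongside a tag-only sample, they were incubated for 30 min at room temperature with 200 nmole of a random double-stranded 16-mer DNA library in Tris/NaCl/DTT/glycerol buffer, then washed, crosslinked (0.1% formaldehyde), proximity-ligated, PCR-amplified and sequenced on an Illumina NextSeq500. The binding signal of each hexamer is its read frequency for a factor divided by its frequency for the tag-only sample.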

ETV5 = ETV5 (Homo sapiens, UniProt P41161 1-510)
Summary of the method: as §1

ELK4 = biological target: T2, ELK4 (Homo sapiens, UniProt P28324-2 1-405)
T2 sequence: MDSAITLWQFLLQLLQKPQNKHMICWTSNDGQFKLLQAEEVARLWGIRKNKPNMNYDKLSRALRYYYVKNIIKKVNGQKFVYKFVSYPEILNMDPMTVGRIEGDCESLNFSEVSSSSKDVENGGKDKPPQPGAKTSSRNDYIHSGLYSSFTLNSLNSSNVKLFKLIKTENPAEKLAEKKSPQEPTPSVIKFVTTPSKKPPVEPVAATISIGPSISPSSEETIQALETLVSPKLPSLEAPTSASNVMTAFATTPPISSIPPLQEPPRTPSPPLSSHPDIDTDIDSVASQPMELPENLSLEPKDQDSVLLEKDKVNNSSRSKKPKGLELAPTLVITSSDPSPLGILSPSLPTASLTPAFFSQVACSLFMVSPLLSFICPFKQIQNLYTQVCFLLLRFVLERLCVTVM
Summary of the method: as §1

ETV7 = biological target: T3, ETV7 (Homo sapiens, UniProt Q9Y603 1-341)
T3 sequence: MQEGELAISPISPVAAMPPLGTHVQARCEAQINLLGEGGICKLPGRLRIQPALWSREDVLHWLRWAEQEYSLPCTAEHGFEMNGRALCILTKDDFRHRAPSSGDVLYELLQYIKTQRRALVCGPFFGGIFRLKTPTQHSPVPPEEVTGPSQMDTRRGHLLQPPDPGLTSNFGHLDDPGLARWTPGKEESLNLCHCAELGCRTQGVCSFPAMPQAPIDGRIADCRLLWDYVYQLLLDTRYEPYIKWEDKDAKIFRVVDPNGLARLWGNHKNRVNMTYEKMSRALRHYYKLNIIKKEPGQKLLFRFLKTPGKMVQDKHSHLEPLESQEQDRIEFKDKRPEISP
Summary of the method: as §1

ELK1 = biological target: T4, ELK1 (Homo sapiens, UniProt P19419 1-428)
T4 sequence: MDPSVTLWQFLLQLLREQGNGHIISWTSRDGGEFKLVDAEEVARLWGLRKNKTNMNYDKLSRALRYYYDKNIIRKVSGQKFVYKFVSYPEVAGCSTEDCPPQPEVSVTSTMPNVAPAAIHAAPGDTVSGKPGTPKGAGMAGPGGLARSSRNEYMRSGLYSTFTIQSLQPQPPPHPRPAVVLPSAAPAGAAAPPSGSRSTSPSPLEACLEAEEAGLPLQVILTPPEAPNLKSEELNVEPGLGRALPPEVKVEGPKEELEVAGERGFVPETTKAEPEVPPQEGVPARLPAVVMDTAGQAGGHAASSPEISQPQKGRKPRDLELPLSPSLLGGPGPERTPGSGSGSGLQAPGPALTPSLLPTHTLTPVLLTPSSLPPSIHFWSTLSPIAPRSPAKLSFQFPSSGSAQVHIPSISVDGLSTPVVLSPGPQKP
Summary of the method: as §1

SPDEF = biological target: T5, SPDEF (Homo sapiens, UniProt O95238 1-335)
T5 sequence: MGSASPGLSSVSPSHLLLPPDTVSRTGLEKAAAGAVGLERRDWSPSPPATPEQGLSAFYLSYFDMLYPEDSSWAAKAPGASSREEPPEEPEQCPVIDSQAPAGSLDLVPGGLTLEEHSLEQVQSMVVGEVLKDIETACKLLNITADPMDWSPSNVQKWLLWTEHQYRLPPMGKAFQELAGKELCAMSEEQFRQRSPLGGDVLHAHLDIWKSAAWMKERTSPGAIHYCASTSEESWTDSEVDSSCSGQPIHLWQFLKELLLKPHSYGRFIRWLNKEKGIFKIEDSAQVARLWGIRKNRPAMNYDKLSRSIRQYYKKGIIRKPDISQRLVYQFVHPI
Summary of the method: as §1

ETV3 = biological target: T6, ETV3 (Homo sapiens, UniProt P41162-2 1-143)
T6 sequence: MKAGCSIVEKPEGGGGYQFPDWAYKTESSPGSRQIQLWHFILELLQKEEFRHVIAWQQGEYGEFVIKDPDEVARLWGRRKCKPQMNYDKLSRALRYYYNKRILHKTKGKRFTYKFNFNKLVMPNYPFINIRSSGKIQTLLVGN
Summary of the method: as §1

ELF1 = ELF1 (Homo sapiens, UniProt P32519 1-619)
Summary of the method: as §1

SPIB = SPIB (Homo sapiens, UniProt Q01892 1-262)
Summary of the method: as §1

SPIC = biological target: T7, SPIC (Homo sapiens, UniProt Q8N5J4 1-248)
T7 sequence: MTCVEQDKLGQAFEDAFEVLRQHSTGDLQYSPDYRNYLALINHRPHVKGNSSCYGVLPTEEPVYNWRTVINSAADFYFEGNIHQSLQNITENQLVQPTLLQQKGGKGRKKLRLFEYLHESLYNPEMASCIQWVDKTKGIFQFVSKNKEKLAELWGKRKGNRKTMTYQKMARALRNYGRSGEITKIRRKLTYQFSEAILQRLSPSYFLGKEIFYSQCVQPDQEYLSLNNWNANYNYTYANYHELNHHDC
Summary of the method: as §1

ERF = biological target: T8, ERF (Homo sapiens, UniProt P50548 1-548)
T8 sequence: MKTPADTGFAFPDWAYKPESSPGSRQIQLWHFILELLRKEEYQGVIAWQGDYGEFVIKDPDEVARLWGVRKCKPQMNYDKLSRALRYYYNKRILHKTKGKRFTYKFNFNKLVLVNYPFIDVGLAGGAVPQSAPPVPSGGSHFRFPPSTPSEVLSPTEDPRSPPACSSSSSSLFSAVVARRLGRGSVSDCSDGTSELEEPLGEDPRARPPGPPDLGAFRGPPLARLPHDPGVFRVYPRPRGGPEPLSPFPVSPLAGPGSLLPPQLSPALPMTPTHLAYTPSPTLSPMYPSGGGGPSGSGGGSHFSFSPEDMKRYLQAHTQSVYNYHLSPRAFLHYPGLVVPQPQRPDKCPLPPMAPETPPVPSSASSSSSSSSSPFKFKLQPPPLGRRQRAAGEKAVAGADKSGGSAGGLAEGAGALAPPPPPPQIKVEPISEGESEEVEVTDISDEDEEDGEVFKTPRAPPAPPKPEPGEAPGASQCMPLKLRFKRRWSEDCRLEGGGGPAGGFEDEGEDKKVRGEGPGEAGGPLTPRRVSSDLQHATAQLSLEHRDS
Summary of the method: as §1

ETV3L = biological target: T9, ETV3L (Homo sapiens, UniProt Q6ZN32 1-361)
T9 sequence: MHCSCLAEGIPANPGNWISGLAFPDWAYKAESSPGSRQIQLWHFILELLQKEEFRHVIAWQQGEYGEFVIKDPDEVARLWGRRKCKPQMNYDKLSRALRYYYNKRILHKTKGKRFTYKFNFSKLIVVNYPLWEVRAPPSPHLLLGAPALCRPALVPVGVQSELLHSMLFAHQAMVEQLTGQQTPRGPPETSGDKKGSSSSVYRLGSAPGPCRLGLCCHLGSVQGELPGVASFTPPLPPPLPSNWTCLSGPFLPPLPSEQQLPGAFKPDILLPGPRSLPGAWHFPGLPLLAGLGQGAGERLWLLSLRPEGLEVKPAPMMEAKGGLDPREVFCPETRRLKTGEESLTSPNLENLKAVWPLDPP
Summary of the method: as §1

ETS2 = biological target: T10, ETS2 (Homo sapiens, UniProt P15036 1-469)
T10 sequence: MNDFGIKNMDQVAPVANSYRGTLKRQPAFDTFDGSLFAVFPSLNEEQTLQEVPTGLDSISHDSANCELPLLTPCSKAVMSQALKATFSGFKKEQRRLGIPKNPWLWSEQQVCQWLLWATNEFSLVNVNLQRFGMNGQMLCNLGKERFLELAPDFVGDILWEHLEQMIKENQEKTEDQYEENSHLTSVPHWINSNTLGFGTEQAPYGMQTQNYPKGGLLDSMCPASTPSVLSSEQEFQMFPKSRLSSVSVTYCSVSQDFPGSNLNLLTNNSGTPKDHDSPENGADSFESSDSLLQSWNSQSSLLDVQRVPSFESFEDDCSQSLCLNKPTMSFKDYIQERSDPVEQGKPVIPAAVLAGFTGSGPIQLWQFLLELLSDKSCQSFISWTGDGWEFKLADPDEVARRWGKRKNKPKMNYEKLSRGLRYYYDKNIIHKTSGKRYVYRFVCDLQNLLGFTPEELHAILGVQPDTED
Summary of the method: as §1

ETV6 = ETV6 (Homo sapiens, UniProt P41212 1-452)
Summary of the method: as §1

ETV5, sequence (P41161 whole entry): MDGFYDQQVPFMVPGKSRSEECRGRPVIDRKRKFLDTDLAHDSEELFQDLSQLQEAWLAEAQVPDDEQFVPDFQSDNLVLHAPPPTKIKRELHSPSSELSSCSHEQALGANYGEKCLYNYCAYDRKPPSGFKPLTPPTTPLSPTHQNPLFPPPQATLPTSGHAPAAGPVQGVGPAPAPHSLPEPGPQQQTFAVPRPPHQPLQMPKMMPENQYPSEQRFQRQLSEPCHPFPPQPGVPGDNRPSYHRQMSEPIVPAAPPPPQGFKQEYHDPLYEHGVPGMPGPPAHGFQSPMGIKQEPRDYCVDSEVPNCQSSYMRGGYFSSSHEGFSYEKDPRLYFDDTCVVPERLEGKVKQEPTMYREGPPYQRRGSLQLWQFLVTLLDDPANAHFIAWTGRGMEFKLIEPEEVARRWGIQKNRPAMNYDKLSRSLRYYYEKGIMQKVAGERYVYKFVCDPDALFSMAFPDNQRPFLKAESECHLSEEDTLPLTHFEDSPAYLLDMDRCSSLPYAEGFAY
SPIB, sequence (Q01892 whole entry): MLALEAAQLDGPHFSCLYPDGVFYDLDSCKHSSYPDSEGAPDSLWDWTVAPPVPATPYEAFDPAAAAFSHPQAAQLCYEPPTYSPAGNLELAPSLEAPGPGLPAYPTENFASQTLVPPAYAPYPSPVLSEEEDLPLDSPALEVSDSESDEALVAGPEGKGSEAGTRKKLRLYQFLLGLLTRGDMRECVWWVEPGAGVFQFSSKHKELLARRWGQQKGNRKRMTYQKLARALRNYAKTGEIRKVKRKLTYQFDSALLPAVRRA
ELF1, sequence (P32519 whole entry): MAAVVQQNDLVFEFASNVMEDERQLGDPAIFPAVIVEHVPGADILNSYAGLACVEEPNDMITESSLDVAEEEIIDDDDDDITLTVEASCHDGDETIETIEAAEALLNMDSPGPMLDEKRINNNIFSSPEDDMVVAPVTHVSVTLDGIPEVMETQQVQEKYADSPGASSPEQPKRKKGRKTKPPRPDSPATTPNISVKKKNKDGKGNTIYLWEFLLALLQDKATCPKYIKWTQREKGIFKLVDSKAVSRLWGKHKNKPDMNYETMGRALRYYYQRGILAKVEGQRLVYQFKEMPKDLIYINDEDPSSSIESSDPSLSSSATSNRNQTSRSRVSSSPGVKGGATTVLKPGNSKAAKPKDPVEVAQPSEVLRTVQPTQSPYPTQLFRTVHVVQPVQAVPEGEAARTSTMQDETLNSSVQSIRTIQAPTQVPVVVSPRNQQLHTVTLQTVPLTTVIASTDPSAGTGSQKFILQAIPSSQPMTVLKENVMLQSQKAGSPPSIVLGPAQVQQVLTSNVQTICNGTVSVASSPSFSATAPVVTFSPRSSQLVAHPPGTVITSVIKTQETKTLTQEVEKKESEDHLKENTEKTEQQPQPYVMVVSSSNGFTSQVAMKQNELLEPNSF
ETV6, sequence (P41212 whole entry): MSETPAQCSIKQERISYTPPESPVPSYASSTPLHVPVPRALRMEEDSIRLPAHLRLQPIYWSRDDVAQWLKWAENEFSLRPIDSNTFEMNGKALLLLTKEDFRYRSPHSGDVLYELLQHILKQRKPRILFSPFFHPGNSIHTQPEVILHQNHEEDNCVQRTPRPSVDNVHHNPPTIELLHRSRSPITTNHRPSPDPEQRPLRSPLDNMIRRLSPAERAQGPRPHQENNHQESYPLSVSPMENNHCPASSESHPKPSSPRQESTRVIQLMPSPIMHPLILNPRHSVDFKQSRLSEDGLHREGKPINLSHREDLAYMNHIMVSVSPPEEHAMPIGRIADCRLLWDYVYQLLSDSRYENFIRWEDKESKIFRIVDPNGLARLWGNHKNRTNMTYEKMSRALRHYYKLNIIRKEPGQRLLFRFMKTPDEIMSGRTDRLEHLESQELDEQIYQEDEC

Sequence | binding signal (GABPA) | binding signal (ETV5) | binding signal (ELK4) | binding signal (ETV7) | binding signal (ELK1) | binding signal (SPDEF) | binding signal (ETV3) | binding signal (ELF1) | binding signal (SPIB) | binding signal (SPIC) | binding signal (ERF) | binding signal (ETV3L) | binding signal (ETS2) | binding signal (ETV6)
GTTGGT | 1.04 fold enrichment (6-mer frequency, TF over GST control) | 1.01 fold enrichment (6-mer frequency, TF over GST control) | 1.09 fold enrichment (6-mer frequency, TF over GST control) | 1.02 fold enrichment (6-mer frequency, TF over GST control) | – | – | – | – | – | – | – | – | – | –
GCCCGG | – | 1.01 fold enrichment (6-mer frequency, TF over GST control) | – | 1.01 fold enrichment (6-mer frequency, TF over GST control) | 1.03 fold enrichment (6-mer frequency, TF over GST control) | 1.06 fold enrichment (6-mer frequency, TF over GST control) | 1.07 fold enrichment (6-mer frequency, TF over GST control) | – | – | – | – | – | – | –
GTGCCT | – | 1.07 fold enrichment (6-mer frequency, TF over GST control) | 1.16 fold enrichment (6-mer frequency, TF over GST control) | – | 1.05 fold enrichment (6-mer frequency, TF over GST control) | 1.02 fold enrichment (6-mer frequency, TF over GST control) | 1.07 fold enrichment (6-mer frequency, TF over GST control) | 1.02 fold enrichment (6-mer frequency, TF over GST control) | 1.05 fold enrichment (6-mer frequency, TF over GST control) | 1.2 fold enrichment (6-mer frequency, TF over GST control) | 1.07 fold enrichment (6-mer frequency, TF over GST control) | 1.17 fold enrichment (6-mer frequency, TF over GST control) | 1.06 fold enrichment (6-mer frequency, TF over GST control) | 1.02 fold enrichment (6-mer frequency, TF over GST control)
